Design in all cases: scale not given: direction of the effect not stated beside the values
The target of experiment [1] is Protein translocase subunit SecA (Escherichia coli (strain K12)) (UniProt P10408). The experiment is described as follows: Assay to Identify E. coli SecA ATPase Inhibitors. It counts as functional. Conditions: 30 µM.
The target in experiment [2] is T1, Ubiquitin-activating enzyme e1, putative (Leishmania donovani (strain BPK282A1)) (UniProt E9BSI1).
T1 sequence (whole entry): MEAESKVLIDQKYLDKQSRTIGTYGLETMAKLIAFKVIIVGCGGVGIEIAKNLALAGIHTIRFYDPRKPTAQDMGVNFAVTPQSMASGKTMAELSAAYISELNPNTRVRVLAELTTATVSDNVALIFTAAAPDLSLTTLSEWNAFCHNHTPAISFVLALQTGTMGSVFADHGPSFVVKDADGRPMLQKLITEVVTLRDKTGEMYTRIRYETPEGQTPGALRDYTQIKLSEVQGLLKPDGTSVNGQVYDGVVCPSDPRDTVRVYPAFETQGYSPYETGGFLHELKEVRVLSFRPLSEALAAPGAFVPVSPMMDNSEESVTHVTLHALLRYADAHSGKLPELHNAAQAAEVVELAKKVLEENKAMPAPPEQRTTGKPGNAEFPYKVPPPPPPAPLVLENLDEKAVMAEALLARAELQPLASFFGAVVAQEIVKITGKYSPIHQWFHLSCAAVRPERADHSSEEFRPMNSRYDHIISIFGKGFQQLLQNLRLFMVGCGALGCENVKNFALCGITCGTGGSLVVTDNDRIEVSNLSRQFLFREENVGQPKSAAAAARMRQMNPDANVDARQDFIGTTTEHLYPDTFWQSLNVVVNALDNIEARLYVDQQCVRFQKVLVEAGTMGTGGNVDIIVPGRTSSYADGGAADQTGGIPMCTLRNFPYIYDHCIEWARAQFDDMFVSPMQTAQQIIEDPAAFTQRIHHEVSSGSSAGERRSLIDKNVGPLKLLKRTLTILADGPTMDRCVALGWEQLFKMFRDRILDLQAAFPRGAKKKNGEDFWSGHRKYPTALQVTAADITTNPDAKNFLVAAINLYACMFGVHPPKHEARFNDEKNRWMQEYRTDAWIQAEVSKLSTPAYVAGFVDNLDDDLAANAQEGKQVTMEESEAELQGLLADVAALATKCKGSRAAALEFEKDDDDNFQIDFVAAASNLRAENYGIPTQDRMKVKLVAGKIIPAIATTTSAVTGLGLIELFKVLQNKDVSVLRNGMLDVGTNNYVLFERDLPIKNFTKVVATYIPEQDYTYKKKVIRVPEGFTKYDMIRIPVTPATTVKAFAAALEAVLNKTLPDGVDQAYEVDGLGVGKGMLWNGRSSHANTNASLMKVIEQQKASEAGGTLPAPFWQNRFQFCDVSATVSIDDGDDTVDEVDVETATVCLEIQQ
The experiment is described as follows: Leishmania donovani Ubiquitin Activating Enzyme (LdE1). It is filed as functional. As to conditions: 30 µM.

Experiment [3] has as its target AMP-activated protein kinase, AMPK (Homo sapiens) (UniProt P54646+O43741+P54619+Q9UGJ0+Q9Y478+Q13131+Q9UGI9). The experiment is described as follows: AMP-dependent Kinase enzyme assay. An in vitro enzyme assay that detects ADP turnover that is directly proportional to AMPK activity. This uses naive AMPK that is activated during the assay with MK-8722. It counts as functional. As to conditions: 30 µM.

Experiment [4] addresses Sialic acid-binding Ig-like lectin 9 (Homo sapiens) (UniProt Q9Y336). The experiment is described as follows: Hs-Siglec9 ALPHAscreen SOP 20170721. As to conditions: 10 µM. (In general: Bead proximity is the source of the signal in Alpha formats.)
In experiment [5] the test system is Trypanosoma cruzi. Nature of the experiment: Trypanosoma cruzi phosphomannomutase and mannose-1-phosphate guanylyltransferase assay. As to conditions: 10 µM. It is filed as functional.
The target in experiment [6] is T2, Arginase-2, mitochondrial (Homo sapiens) (UniProt P78540).
T2 sequence (whole entry): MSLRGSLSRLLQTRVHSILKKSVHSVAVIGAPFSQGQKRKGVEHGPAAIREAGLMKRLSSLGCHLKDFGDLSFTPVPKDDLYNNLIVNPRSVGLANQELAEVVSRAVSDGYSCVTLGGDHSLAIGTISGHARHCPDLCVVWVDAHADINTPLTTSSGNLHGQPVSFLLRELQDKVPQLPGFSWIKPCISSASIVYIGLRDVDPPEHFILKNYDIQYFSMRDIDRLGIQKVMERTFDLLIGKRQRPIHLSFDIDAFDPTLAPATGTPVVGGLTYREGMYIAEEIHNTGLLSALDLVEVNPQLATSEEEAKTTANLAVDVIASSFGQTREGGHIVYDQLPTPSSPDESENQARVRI
The experiment is described as follows: in vitro enzyme assay to detect the production of urea directly proportional to the activity of Arginase II. Also: in the data most compounds retested in dose-response had high values. Conditions: 33.3 µM. It counts as functional.

Experiment [7] concerns the target T3, Proteasome subunit beta (Trypanosoma cruzi) (UniProt O96673).
T3 sequence (whole entry): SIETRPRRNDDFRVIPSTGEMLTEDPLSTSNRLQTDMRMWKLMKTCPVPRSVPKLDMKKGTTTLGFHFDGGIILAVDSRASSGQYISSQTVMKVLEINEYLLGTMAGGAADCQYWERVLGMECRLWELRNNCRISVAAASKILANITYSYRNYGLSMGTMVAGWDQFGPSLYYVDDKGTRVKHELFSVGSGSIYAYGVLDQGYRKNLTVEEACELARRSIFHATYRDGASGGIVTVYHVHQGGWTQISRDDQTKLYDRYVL
Nature of the experiment: Trypanosoma cruzi proteasome chymotrypsin-like activity (TcProtChymo) assay. Also: in the data most compounds retested in dose-response had high values. It counts as functional. Conditions: 9.37 µM.

For experiment [8], the species on record is Homo sapiens. The experiment is described as follows: To identify inhibition of the IFN signalling (Jak-Stat) pathway via expression of an eGFP reporter gene under the control of an IFN-stimulated response element (ISRE) containing MxA promoter. As to conditions: 30 µM. It is filed as functional. (In general: In a reporter assay the amount or activity of a reporter protein is the signal.)

Experiment [9] concerns the target T4, Tyrosyl-tRNA synthetase, putative (Trypanosoma cruzi (strain CL Brener)) (UniProt Q4DSP6).
T4 sequence (whole entry): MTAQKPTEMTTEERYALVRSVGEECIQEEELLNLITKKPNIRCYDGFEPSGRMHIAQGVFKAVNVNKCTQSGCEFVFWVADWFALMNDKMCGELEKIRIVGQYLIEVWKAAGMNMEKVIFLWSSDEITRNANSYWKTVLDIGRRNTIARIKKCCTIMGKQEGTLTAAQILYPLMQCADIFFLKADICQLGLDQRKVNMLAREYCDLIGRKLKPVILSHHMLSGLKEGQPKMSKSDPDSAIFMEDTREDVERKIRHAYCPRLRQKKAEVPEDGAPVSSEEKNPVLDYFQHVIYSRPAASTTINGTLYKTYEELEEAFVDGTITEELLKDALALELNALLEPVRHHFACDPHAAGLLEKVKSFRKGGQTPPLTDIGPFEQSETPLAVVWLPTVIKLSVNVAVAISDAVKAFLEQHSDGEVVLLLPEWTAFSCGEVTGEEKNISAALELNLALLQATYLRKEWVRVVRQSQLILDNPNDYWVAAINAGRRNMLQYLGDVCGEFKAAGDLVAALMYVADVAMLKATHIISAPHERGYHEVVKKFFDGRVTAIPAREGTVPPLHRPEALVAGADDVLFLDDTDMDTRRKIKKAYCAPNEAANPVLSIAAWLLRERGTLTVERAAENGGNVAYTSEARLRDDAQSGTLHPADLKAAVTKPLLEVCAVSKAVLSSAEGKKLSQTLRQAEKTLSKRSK
Nature of the experiment: Trypanosoma cruzi tyrosyl tRNA synthetase (TcYRS) _High Tyrosine SOP. Also: in the data most compounds retested in dose-response had high values. It is filed as functional. Conditions: 30 µM.

The target of experiment [10] is T4, Tyrosyl-tRNA synthetase, putative (Trypanosoma cruzi (strain CL Brener)). Nature of the experiment: Trypanosoma cruzi tyrosyl tRNA synthetase (TcYRS) SOP. It counts as functional. Conditions: 30 µM.
The target of experiment [11] is Chromo domain-containing protein 1 (Saccharomyces cerevisiae (strain ATCC 204508 / S288c) (Baker's yeast)) (UniProt P32657). Nature of the experiment: ScCHD-1 Enzyme Inhibition Assay. Also: in the data most compounds retested in dose-response had high values. It counts as functional. Conditions: 30 µM.
Chromo domain-containing protein 1 (Saccharomyces cerevisiae (strain ATCC 204508 / S288c) (Baker's yeast)), sequence (P32657 whole entry, the tested form may be a part): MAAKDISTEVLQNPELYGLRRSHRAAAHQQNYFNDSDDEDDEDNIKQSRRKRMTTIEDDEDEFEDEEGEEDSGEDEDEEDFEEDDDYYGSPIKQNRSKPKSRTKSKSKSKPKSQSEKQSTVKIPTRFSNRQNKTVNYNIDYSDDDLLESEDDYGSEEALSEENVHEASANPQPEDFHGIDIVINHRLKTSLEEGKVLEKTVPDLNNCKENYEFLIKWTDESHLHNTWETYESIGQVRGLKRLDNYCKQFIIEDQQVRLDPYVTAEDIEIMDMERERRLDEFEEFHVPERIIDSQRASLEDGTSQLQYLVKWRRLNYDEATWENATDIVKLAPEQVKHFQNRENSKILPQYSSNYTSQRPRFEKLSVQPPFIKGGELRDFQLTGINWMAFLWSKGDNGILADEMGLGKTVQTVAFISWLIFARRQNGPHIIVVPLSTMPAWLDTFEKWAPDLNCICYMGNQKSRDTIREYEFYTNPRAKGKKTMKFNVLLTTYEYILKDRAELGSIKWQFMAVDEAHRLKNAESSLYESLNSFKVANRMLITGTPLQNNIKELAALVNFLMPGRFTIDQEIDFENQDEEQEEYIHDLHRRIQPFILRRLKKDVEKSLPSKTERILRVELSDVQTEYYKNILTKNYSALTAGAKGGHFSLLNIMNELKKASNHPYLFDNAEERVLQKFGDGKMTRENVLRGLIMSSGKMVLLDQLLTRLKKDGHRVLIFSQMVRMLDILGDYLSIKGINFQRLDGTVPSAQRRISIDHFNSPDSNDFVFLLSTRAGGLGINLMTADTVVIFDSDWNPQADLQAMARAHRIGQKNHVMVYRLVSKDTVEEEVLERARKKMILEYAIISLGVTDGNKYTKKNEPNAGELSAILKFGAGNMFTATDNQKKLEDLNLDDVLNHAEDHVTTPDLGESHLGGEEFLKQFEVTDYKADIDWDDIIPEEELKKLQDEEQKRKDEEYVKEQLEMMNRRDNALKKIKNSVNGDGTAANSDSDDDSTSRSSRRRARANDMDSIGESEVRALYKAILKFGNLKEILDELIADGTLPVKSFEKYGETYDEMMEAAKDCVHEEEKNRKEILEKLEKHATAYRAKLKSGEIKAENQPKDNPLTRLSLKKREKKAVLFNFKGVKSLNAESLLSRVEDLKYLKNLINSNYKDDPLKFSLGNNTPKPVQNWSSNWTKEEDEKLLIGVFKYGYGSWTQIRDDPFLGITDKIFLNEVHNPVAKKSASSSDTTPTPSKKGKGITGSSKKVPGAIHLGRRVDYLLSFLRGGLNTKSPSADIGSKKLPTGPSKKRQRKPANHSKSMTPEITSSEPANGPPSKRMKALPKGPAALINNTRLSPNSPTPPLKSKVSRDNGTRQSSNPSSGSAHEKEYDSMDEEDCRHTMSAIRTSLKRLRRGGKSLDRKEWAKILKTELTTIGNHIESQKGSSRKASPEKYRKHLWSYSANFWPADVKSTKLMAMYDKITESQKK

For some of these results: Results with a measured potency or affinity are listed apart.

Protein translocase subunit SecA (Escherichia coli (strain K12)), sequence (P10408 whole entry): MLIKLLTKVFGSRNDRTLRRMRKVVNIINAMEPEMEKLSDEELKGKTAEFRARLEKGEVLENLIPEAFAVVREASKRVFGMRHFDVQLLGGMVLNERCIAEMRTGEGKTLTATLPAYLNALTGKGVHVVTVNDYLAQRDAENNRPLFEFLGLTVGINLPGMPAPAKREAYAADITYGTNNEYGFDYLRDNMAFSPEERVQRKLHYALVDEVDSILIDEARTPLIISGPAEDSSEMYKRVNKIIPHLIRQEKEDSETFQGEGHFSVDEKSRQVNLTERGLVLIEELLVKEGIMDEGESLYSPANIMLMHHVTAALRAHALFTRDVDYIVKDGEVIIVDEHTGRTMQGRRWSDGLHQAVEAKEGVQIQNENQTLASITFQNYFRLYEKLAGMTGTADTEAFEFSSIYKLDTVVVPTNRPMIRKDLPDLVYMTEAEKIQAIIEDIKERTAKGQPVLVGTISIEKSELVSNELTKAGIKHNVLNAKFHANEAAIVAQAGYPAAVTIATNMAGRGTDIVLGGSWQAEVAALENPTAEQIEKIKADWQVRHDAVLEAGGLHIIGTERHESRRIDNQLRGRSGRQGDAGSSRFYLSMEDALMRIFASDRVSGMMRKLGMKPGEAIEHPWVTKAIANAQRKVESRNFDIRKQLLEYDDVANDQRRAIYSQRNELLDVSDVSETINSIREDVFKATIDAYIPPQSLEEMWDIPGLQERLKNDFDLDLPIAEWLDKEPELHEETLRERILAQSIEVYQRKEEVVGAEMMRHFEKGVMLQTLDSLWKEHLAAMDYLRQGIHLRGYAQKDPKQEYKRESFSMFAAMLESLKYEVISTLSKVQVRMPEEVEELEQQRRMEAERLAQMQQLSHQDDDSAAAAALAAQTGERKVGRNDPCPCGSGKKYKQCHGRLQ
Sialic acid-binding Ig-like lectin 9 (Homo sapiens), sequence (Q9Y336 whole entry): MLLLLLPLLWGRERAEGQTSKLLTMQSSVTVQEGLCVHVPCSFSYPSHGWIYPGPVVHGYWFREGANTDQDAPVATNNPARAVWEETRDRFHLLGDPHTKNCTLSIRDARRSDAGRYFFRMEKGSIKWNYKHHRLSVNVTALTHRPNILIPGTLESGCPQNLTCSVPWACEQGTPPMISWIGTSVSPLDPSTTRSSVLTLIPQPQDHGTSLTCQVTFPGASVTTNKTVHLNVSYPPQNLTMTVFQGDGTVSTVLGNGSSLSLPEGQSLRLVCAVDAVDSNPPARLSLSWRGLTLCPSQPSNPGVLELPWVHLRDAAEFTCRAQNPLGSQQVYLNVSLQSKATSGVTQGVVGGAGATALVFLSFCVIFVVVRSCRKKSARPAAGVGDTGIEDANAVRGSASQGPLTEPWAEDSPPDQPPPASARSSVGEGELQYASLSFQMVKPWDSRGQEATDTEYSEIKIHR

Consider `Cc1cccc(CNCc2c(C)nn(C)c2N2CCOCC2)n1`, for which the Percent Effect in [1] was 0.786%; in experiment [2], 8.22%; in experiment [3] it was 4.7%; in experiment [4], 2.65%; in experiment [5], 5.09%; in experiment [6] it was 13.2%. Also, the Percent Effect in experiment [7] was 19.3%; in [8] it was -6.96%; in [9] it was 8.6%; in experiment [10] it was 15%; in [11], -6.04%.
Regarding `COCC1CN(C(=O)COc2ccccc2)Cc2cn(C)nc21` (stereo unspecified), the Percent Effect is 1.54% in experiment [1]; -2.6% in experiment [2]; 1.75% in experiment [3]; 4.23% in [4]; -2.27% in [5]; -8.39% in [6]. Further, the Percent Effect was 1.39% in experiment [7]; 9.62% in experiment [8]; -5.29% in [9]; -1.28% in [10]; -6.88% in [11].
For the compound `CCC(=O)NC1CCN(c2cccc(CC)c2)CC1`, the Percent Effect was -7.28% in experiment [1]; 3.8% in experiment [2]; 2.12% in experiment [3]; -4.76% in [4]; 1.13% in [5]; -1.5% in [6]. For the same compound, the Percent Effect in experiment [7] was 4.97%; in experiment [8], 16.9%; in experiment [9], 3.12%; in [10], -10.1%; in experiment [11], -27.3%.
For `CC(NC(=O)N(C)Cc1ccncc1)c1nncn1C` (stereo unspecified), the Percent Effect is -3.28% in experiment [1]; 20.8% in experiment [2]; 3.42% in experiment [3]; 21% in experiment [4]; 2.43% in experiment [5]; 22.5% in experiment [6]. For the same compound, the Percent Effect was 13.2% in [7]; -6.33% in experiment [8]; 1.05% in experiment [9]; 15.4% in [10]; -7.53% in [11].
For the compound `Cc1ccc(NC(=O)N2CCC(NC(=O)c3ccc(C)o3)CC2)cc1`, the Percent Effect was -4.11% in experiment [1]; 15.6% in experiment [2]; 3.14% in experiment [3]; 4.46% in experiment [4]; 2.45% in experiment [5]; 0.632% in [6]. Further, the Percent Effect in [7] is 6.39%; in experiment [8] it was 8.38%; in experiment [9] it was 8.57%; in experiment [10], 23.5%; in experiment [11] it was -10.9%.
Regarding `Cc1cnn(CC2CCCN2C(=O)c2cc3ccccc3[nH]2)c1` (stereo unspecified), the Percent Effect is -8.63% in experiment [1]; 13% in experiment [2]; -0.229% in [3]; -0.244% in [4]; 7.74% in [5]; -1.05% in [6]. Besides, the Percent Effect in experiment [7] is 7.2%; in experiment [8], 1.95%; in experiment [9], 3.81%; in experiment [10] it was 11.8%; in [11], -12.1%.
On to `CC(O)CN1CCN(C(=O)c2ccc(N(C)C)nn2)CC1` (stereo unspecified), for which the Percent Effect in experiment [1] is -4.58%; in experiment [2] it was 10.4%; in experiment [3], -1.75%; in experiment [4], 11.7%; in [5] it was 3.93%; in experiment [6], 4.27%. Besides, the Percent Effect was 1.18% in experiment [7]; 17.9% in [8]; 3.88% in [9]; 12.2% in experiment [10]; -9.31% in [11].
Consider `CCn1cnnc1C1CCN(C(=O)c2ccc3cc[nH]c3c2)CC1`, for which the Percent Effect is -5.68% in experiment [1]; 7.89% in experiment [2]; 11.4% in [3]; 8.5% in experiment [4]; -3.21% in experiment [5]; 3.55% in experiment [6]. The Percent Effect in experiment [7] is 11%; in experiment [8], -5.37%; in [9], -2.13%; in [10], 7.79%; in experiment [11], -4.05%.
As for `Cc1nc([C@@H]2C[C@@H]3CCN(C(=O)c4ccnnc4)C[C@H]3O2)sc1C`, the Percent Effect was -3.66% in [1]; 18.2% in [2]; -2.5% in [3]; -0.581% in [4]; 5.42% in [5]; 1.94% in experiment [6]. Besides, the Percent Effect is 14.4% in [7]; 16.5% in experiment [8]; 4.23% in experiment [9]; 16.7% in [10]; -7.55% in experiment [11].
In the case of `O=C(O)C1CCCCN1C(=O)c1cccc(C(F)(F)F)c1` (stereo unspecified), the Percent Effect in experiment [1] was -6.15%; in experiment [2] it was 13.2%; in experiment [3], -2.92%; in experiment [4], 7.67%; in [5], 1.4%; in experiment [6], -2.88%. The Percent Effect was 2.62% in experiment [7]; -1.55% in experiment [8]; 4.43% in experiment [9]; 16.1% in [10]; 3.59% in experiment [11].
As for `Cc1nn(C)c(C)c1C1CCCN1Cc1nc(C2CC2)no1` (stereo unspecified), the Percent Effect was -2.91% in [1]; 16.2% in experiment [2]; 0.977% in experiment [3]; -3.54% in [4]; 6.22% in experiment [5]; -0.924% in [6]. Moreover, the Percent Effect in experiment [7] was 15.6%; in experiment [8], 16.5%; in experiment [9], 5.94%; in [10], 18.3%; in experiment [11], -7.69%.

These data come from ChEMBL document CHEMBL3988442, “University of Dundee, Small-Polar-MMV Screening Library” (2021).
